Test [1] relates to frog Estrogen Receptor (ER), gene 398734. Nature of the test: ATG_frER1_XSP2: Attagene TRANS-FACTORIAL Multi-Species (XSP2) HepG2 Assay for frog Estrogen Receptor (ER) (AID 2283821).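 Also: hits raise reporter mRNA above DMSO baseline so potency means agonist or activator.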 The method, boiled down: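 Gain-of-signal mRNA reporter assay, HepG2 human liver cells, 24 h dosing; transcripts read by fluorescent RT-PCR fragment analysis, DMSO as negative control.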
Test [2] has as its target Estrogen receptor (Homo sapiens) (UniProt P03372). Nature of the test: ATG_hERa_XSP2: Attagene TRANS-FACTORIAL Multi-Species (XSP2) HepG2 Assay for human Estrogen Receptor (ERa) (AID 2283827). The method, boiled down:
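Trans-activation of exogenous human ERa-Gal4 chimera read in HepG2 as reporter transcript after 24 h exposure; medium included 3 nM 6-alpha-fluorotestosterone and 1.5 nM norgestrel. Quantified by RT-PCR with capillary electrophoresis, positive-direction fitting against DMSO.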

Test [3] relates to frog Estrogen Receptor (ER2), gene 100174814. Briefly: ATG_frER2_XSP2: Attagene TRANS-FACTORIAL Multi-Species (XSP2) HepG2 Assay for frog Estrogen Receptor (ER2) (AID 2283828). In outline:
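Induction of reporter mRNA, baseline set by DMSO, is the endpoint. The panel was run in transfected HepG2 cells over 24 h, with 3 nM 6-alpha-fluorotestosterone and 1.5 nM norgestrel present to stimulate androgen receptor.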

Test [4] addresses Peroxisome proliferator-activated receptor gamma (Homo sapiens) (UniProt P37231). Briefly: ATG_hPPARg_XSP2: Attagene TRANS-FACTORIAL Multi-Species (XSP2) HepG2 Assay for human Peroxisome Proliferator-activated Receptor gamma (PPARg) (AID 2283829).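 Also: actives raise reporter mRNA above DMSO so AC50 reflects PPARg activation.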 In outline: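 Human HepG2 cells carried transiently transfected Gal4 reporter units and were treated with chemical for 24 h alongside androgen-receptor stimulants (3 nM 6-alpha-fluorotestosterone, 1.5 nM norgestrel). Reporter transcripts were detected by RT-PCR with capillary electrophoresis, analysed in the positive direction against DMSO.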

The target in test [5] is mouse Peroxisome Proliferator-activated Receptor gamma (PPARg), Pparg (gene 19016) (UniProt P37238). Briefly: ATG_mPPARg_XSP2: Attagene TRANS-FACTORIAL Multi-Species (XSP2) HepG2 Assay for mouse Peroxisome Proliferator-activated Receptor gamma (PPARg) (AID 2283830).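 Also: hits are gains in reporter mRNA above DMSO so AC50 marks activation.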 In outline: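 Multiplexed TRANS reporter readout: after 24 h chemical exposure of transfected HepG2 cells (with 3 nM 6-alpha-fluorotestosterone, 1.5 nM norgestrel present), RNA reverse-transcribed, amplified, 6-FAM-labelled and resolved by capillary electrophoresis; mouse PPARg-Gal4 induction scored against DMSO.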
mouse Peroxisome Proliferator-activated Receptor gamma (PPARg), Pparg (gene 19016), sequence (P37238 whole entry, looked up, the tested form may be a part): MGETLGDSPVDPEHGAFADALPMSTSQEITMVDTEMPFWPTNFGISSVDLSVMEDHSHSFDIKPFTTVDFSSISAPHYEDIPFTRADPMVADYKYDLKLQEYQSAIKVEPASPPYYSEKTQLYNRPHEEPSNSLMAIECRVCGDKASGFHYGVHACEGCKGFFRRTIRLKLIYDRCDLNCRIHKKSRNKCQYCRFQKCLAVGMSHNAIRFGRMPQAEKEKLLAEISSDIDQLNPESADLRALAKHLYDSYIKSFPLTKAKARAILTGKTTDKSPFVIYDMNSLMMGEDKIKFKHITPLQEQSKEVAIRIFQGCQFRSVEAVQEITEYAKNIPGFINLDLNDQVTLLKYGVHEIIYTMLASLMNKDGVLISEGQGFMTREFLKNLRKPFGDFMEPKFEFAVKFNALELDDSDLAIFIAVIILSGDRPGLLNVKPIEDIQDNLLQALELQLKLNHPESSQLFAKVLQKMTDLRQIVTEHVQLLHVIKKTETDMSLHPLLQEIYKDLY

Test [6] addresses zebrafish Thyroid Hormone Receptor alpha (TRa), thraa (gene 30670) (UniProt Q98867). Nature of the test: ATG_zfTRa_XSP2: Attagene TRANS-FACTORIAL Multi-Species (XSP1) HepG2 Assay for zebrafish Thyroid Hormone Receptor alpha (TRa) (AID 2283832).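 Also: actives raise zebrafish TRa-Gal4 reporter transcript above DMSO baseline.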 In outline: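 HepG2, transient MRTU transfection, exogenous NR-Gal4 chimeras; 24 h dosing; mRNA readout via RT-PCR/CE fluorescence; positive direction vs DMSO.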

In test [7] the test system is zebrafish Peroxisome Proliferator-activated Receptor gamma (PPARg), gene 557037. Briefly: ATG_zfPPARg_XSP2: Attagene TRANS-FACTORIAL Multi-Species (XSP2) HepG2 Assay for zebrafish Peroxisome Proliferator-activated Receptor gamma (PPARg) (AID 2283833).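 Also: actives increase reporter signal over DMSO so AC50 reflects activation.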 In outline: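 HepG2, transient MRTU transfection, 24 h compound; zfPPARg-GAL4 reporter mRNA by RT-PCR + capillary electrophoresis; gain-of-signal vs DMSO.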

A short description of test [8]: ATG_M_61_XSP2: Attagene TRANS-FACTORIAL Multi-Species (XSP2) HepG2 Assay for M61 Transcription Factor (Internal Marker) (AID 2283835; active = hit-call score of the fitted dose curve at least 0.9, where 1 is the maximum; inactive = score below 0.9;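 also: active means a rise in signal above the DMSO baseline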). In outline: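 Signal was mRNA induction detected as fluorescence after RT-PCR and capillary electrophoresis, analysed in the gain direction with DMSO as baseline. HepG2 cells transiently carrying reporter constructs received chemicals for 24 h.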

Test [9] addresses zebrafish Thyroid Hormone Receptor beta (TRb), thrb (gene 30607) (UniProt Q9PVE4). Nature of the test: ATG_zfTRb_XSP2: Attagene TRANS-FACTORIAL Multi-Species (XSP1) HepG2 Assay for zebrafish Thyroid Hormone Receptor beta (TRb) (AID 2283836). In outline:
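Transfect HepG2 with multiple reporter transcription units, dose chemical, incubate 24 h. Isolate RNA, reverse-transcribe, amplify and fluorescently label reporter sequences, digest with HpaI, then resolve by capillary electrophoresis. Positive direction fitted against DMSO.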

Test [10] has as its target human Thyroid hormone Receptor alpha (TRa), THRA (gene 7067) (UniProt P10827). Briefly: ATG_hTRa_XSP2: Attagene TRANS-FACTORIAL Multi-Species (XSP2) HepG2 Assay for human Thyroid hormone Receptor alpha (TRa) (AID 2283838). The method, boiled down:
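Reporter transcripts were read by RT-PCR with fluorescent primer extension, HpaI digestion and capillary electrophoresis. These came from HepG2 cells carrying multiplexed TRa-Gal4 TRANS constructs, harvested 24 hours after dosing. The medium also held 6-alpha-fluorotestosterone (3 nM) and norgestrel (1.5 nM), and increases were fitted against DMSO.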

For test [11], the target named is frog Thyroid hormone Receptor alpha (TRa), thra-a (gene 397942) (UniProt P15204). Briefly: ATG_frTRa_XSP2: Attagene TRANS-FACTORIAL Multi-Species (XSP2) HepG2 Assay for frog Thyroid hormone Receptor alpha (TRa) (AID 2283839). The method, boiled down: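 Chimeric frog TRα-GAL4 activity in human liver cells measures reporter transcript induction 24 h post-dose. Detection uses RT-PCR, HpaI-digested labelled products and fluorescence capillary electrophoresis; DMSO serves as negative control.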
frog Thyroid hormone Receptor alpha (TRa), thra-a (gene 397942), sequence (P15204 whole entry, looked up, the tested form may be a part): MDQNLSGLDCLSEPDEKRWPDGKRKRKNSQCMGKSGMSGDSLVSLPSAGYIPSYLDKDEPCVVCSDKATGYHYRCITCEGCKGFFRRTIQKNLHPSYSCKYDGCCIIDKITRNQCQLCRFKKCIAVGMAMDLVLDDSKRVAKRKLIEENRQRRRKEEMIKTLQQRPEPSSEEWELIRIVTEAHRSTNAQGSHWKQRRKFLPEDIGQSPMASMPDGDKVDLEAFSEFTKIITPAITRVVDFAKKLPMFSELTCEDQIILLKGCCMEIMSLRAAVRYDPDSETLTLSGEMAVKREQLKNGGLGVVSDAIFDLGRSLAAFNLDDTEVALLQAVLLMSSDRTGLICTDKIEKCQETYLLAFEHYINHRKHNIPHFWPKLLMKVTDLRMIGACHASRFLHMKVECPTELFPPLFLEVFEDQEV

Test [12] addresses human Thyroid hormone Receptor beta (TRb), THRB (gene 7068) (UniProt P10828). Nature of the test: ATG_hTRb_XSP2: Attagene TRANS-FACTORIAL Multi-Species (XSP2) HepG2 Assay for human Thyroid hormone Receptor beta (TRb) (AID 2283840).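 Also: actives raise reporter mRNA so potency reflects agonist-like gain of signal.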 The method, boiled down:
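Gain-of-signal reporter transcription, referenced to DMSO, was measured in transiently transfected HepG2 after 24 h exposure; labeled RT-PCR products were resolved by capillary electrophoresis. Assay medium included 3 nM 6-alpha-fluorotestosterone and 1.5 nM norgestrel.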

Test [13] has as its system Sodium/Iodide Symporter (NIS), SLC5A5 (gene 6528). Briefly: CPHEA_Stoker_NIS_Inhibition_RAIU: CPHEA's Radioactive Iodide Uptake (RAIU) Assay for Sodium/Iodide Symporter (NIS) Inhibition, Stoker and Laws Labs (AID 2283841). In outline: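 hNIS-HEK293T-EPA cells incubated 2 h at room temperature with compound (0.001–100 uM, 0.5% DMSO) and 329 pM final 125I in HBSS/10 mM HEPES, pH 7.4. Intracellular 125I counted; normalised to DMSO maximal uptake, triplicate, three biological replicates.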

Test [14] is described as follows: CPHEA_Stoker_NIS_Cytotoxicity: Cytotoxicity Assessment for CPHEA's Radioactive Iodide Uptake (RAIU) Assay for Sodium/Iodide Symporter (NIS) Inhibition, Stoker and Laws Labs (AID 2283897).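 As to AC50: active means loss of ATP signal versus DMSO meaning cytotoxicity.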 The method, boiled down:
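hNIS-HEK293T-EPA cells, human NIS expressed in HEK293T, treated 2 h with chemicals (0.001–100 uM, 0.5% final DMSO). ATP content read by CellTiter-Glo luminescence; loss of signal analysed relative to DMSO.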

Test [15] in a line: ATG_M_19_XSP2: Attagene TRANS-FACTORIAL Multi-Species (XSP2) HepG2 Assay for M32 Transcription Factor (Internal Marker) (AID 2283822). In outline: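 Internal background marker in a multi-species nuclear receptor TRANS panel: transfected HepG2 cells exposed 24 h, with 3 nM 6-alpha-fluorotestosterone and 1.5 nM norgestrel present. Readout is RT-PCR of reporter transcripts resolved by capillary electrophoresis, gain-of-signal versus DMSO.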

Test [16] can be described thus: ATG_M_32_XSP2: Attagene TRANS-FACTORIAL Multi-Species (XSP2) HepG2 Assay for M19 Transcription Factor (Internal Marker) (AID 2283826). The method, boiled down:
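An internal background marker among multiplexed transfected reporters in HepG2 liver cells was measured 24 h after dosing. Androgen receptor stimulation came from 3 nM 6-alpha-fluorotestosterone and 1.5 nM norgestrel.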

Test [17] deals with turtle Thyroid Hormone Receptor, alpha (TRa), gene 101949057. Nature of the test: ATG_trTRa_XSP2: Attagene TRANS-FACTORIAL Multi-Species (XSP1) HepG2 Assay for turtle Thyroid Hormone Receptor, alpha (TRa) (AID 2283834).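 Also: hits raise reporter mRNA over the DMSO baseline so AC50 marks activators.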 In outline: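 Multiplexed TRANS reporter assay; HepG2 carrying NR-Gal4 constructs treated 24 h. mRNA of the GAL4-UAS reporter quantified via labelled RT-PCR fragments on a genetic analyzer, vs DMSO negative control.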

The test system of test [18] is zebrafish Androgen Receptor (AR), gene 100005148. Nature of the test: ATG_zfAR_XSP2: Attagene TRANS-FACTORIAL Multi-Species (XSP2) HepG2 Assay for zebrafish Androgen Receptor (AR) (AID 2283825).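 Also: hits raise reporter mRNA above DMSO so AC50 reflects agonist-type gain.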 The method, boiled down:
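After 24 h compound exposure in medium with 3 nM 6-alpha-fluorotestosterone plus 1.5 nM norgestrel, HepG2 cells carrying zebrafish AR–GAL4 reporter constructs were assessed for reporter mRNA gain by RT-PCR and capillary electrophoresis.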

SMILES strings stand for the structures. Several values for one entry are separate records, joined by “and”; a condition that tells them apart may be missing. Equal entries are not always repeated. Results filed as inconclusive are left out. Activity calls are given as the source filed them. The calls were made as follows, unless noted: active = hit-call score of the fitted dose curve at least 0.9, where 1 is the maximum; inconclusive = response in the unintended direction; inactive = score below 0.9.

zebrafish Thyroid Hormone Receptor alpha (TRa), thraa (gene 30670), sequence (Q98867 whole entry, looked up, the tested form may be a part): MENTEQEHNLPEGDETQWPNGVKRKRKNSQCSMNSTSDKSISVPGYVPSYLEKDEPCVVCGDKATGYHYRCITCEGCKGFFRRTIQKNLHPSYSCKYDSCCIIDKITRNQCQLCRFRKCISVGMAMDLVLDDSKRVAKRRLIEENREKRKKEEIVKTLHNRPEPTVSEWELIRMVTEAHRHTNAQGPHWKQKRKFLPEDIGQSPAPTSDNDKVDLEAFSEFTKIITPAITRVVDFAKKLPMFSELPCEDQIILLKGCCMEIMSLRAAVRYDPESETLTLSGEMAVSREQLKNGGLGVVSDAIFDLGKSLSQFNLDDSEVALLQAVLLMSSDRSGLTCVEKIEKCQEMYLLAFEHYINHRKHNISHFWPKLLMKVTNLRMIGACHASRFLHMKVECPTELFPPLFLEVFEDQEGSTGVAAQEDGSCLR
human Thyroid hormone Receptor beta (TRb), THRB (gene 7068), sequence (P10828 whole entry, looked up): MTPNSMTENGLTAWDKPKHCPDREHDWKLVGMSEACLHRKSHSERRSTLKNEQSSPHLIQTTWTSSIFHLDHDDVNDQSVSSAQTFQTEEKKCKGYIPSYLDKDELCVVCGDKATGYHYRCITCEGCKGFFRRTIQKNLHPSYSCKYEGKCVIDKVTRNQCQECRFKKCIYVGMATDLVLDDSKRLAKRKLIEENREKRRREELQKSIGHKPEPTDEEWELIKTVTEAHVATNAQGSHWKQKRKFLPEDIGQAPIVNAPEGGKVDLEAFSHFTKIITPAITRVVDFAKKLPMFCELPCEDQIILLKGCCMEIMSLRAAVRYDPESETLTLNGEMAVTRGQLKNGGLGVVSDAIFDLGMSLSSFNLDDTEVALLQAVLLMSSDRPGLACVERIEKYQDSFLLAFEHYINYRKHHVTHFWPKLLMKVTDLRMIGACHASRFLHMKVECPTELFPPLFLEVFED
zebrafish Thyroid Hormone Receptor beta (TRb), thrb (gene 30607), sequence (Q9PVE4 whole entry, looked up): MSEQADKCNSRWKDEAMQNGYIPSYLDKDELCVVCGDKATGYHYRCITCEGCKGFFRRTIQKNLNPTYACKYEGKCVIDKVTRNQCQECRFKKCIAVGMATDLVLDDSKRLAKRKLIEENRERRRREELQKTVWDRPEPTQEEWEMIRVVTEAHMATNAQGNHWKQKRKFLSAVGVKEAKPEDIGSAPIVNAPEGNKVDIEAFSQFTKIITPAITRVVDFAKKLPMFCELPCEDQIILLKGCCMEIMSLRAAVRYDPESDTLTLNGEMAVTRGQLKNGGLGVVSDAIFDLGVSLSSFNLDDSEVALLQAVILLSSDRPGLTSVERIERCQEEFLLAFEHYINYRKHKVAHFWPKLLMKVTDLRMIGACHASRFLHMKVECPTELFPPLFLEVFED
human Thyroid hormone Receptor alpha (TRa), THRA (gene 7067), sequence (P10827 whole entry, looked up, the tested form may be a part): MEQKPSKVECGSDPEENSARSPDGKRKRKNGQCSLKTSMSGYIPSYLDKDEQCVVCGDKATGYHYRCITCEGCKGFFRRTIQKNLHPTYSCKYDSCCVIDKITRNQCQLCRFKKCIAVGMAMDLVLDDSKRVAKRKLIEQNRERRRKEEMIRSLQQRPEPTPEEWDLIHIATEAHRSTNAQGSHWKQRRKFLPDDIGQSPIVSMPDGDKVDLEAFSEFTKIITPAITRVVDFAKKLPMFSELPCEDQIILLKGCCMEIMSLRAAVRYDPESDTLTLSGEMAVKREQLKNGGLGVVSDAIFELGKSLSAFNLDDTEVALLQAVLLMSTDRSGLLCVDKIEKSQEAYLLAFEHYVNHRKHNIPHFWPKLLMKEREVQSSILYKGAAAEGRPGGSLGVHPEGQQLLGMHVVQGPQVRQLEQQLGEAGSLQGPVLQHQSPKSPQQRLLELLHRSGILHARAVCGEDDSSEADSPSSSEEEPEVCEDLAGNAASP
Estrogen receptor (Homo sapiens), sequence (P03372 whole entry, looked up, the tested form may be a part): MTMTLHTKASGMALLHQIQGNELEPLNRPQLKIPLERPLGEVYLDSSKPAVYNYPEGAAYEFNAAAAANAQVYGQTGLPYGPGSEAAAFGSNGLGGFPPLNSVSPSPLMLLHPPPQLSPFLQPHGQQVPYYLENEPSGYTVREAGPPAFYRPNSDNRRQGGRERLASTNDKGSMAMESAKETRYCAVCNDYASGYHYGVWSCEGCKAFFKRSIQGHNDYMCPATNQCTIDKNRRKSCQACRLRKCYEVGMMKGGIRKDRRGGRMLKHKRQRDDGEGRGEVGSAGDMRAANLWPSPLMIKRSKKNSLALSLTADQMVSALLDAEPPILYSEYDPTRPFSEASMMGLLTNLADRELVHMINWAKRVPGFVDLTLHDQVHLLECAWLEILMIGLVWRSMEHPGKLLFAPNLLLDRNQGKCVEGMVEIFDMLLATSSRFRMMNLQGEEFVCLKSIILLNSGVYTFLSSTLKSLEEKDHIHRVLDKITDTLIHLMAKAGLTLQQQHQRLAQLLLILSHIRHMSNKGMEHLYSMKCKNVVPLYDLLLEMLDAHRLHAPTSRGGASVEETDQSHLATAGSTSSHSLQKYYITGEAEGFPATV
Peroxisome proliferator-activated receptor gamma (Homo sapiens), sequence (P37231 whole entry, looked up, the tested form may be a part): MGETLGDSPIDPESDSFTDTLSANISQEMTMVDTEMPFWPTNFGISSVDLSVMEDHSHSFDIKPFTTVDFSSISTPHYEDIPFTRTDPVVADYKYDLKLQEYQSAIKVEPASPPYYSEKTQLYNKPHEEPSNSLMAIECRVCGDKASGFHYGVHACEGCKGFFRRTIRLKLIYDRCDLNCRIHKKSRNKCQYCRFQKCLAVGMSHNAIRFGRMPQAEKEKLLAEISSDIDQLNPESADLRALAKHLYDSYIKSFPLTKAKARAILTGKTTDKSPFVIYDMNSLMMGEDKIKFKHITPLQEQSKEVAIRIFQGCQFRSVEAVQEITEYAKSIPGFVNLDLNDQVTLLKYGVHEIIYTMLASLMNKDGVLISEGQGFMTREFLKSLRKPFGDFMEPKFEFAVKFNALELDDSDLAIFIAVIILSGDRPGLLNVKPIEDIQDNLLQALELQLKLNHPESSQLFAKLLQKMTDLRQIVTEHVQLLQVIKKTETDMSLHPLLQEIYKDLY

With `C=C(C)CN(CC)c1c([N+](=O)[O-])cc(C(F)(F)F)cc1[N+](=O)[O-]`, the AC50 was 6.84 µM (active) and 32.4 µM (active) in [1]; 7.36 µM (active) and 44.2 µM (active) in [2]; 10.5 µM (active) and 7.61 µM (active) in test [3]; 41 µM (active) and 23 µM (active) in test [4]; 43.7 µM (active) and 52.8 µM (active) in test [5]; 5.45 µM (active) in test [13]. In [14], the AC50 was 9.92 µM (active). Further, the call in [6], in [7], in [8], in [9], in test [10] and in [11] was inactive. For the same molecule, the result in test [12] was inactive.
As to `CC1(C)C(C(=O)OC(C#N)c2cccc(Oc3ccccc3)c2)C1(C)C` (stereo not drawn), the outcome in [13] and in test [14] was inactive.
Regarding `CCOc1nc(F)cc2nc(S(=O)(=O)Nc3c(Cl)cccc3Cl)nn12`, the outcome in test [13] and in test [14] was inactive.
`CCOP(=S)(OCC)Oc1nc(Cl)n(C(C)C)n1`: the result in test [13] and in [14] was inactive.
In the case of `Clc1cccc(C(Cl)(Cl)Cl)n1`, the result in test [13] and in test [14] was inactive.
`CCOP(=O)(OCC)Oc1nc(Cl)c(Cl)cc1Cl`: the outcome in [13] and in test [14] was inactive.
`OC(c1ccc(Cl)cc1)(c1ccc(Cl)cc1)C(Cl)(Cl)Cl`: the AC50 in [13] is 30.2 µM (active); in test [14] it was 50 µM (active).
As to `CC1(C)CCC(=Cc2ccc(Cl)cc2)C1(O)Cn1cncn1` (stereo not drawn), the call in test [1], in test [15], in [16], in test [4], in [5] and in test [6] was inactive. Besides, the outcome in test [7], in test [17], in test [9], in [10], in test [11] and in test [12] was inactive. In addition, the AC50 in [2] was 13.4 µM (active); in test [3], 63 µM (active).
As for `CC1(C)CON(Cc2ccccc2Cl)C1=O`, the result in test [13] and in test [14] was inactive.
As for `Cc1ccc(N=CN(C)C=Nc2ccc(C)cc2C)c(C)c1`, the outcome in [13] and in test [14] was inactive.
For `CC(C)Oc1cccc(NC(=O)c2ccccc2C(F)(F)F)c1`, the outcome in [13] and in [14] was inactive.
For the molecule `CCOC(=O)C(C)OC(=O)c1cc(Oc2ccc(C(F)(F)F)cc2Cl)ccc1[N+](=O)[O-]` (stereo not drawn), the outcome in test [13] and in [14] was inactive.
With `Cc1c(COC(=O)[C@@H]2[C@H](/C=C(\Cl)C(F)(F)F)C2(C)C)cccc1-c1ccccc1`, the AC50 was 49.3 µM (active) in test [1], 26.1 µM (active) in [2] and 100 µM (active) in test [3]. The outcome in test [15], in [18], in test [4], in test [5], in test [6] and in test [17] was inactive. The call in test [9], in test [10] and in test [11] was inactive.
For the molecule `COP(=S)(OC)Oc1ccc([N+](=O)[O-])c(C)c1`, the AC50 in test [1] is 50.4 µM (active); in test [2], 32.5 µM (active); in test [3], 85.1 µM (active); in test [4] it was 55.8 µM (active); in test [5] it was 31.3 µM (active). In addition, the outcome in [6], in test [7], in test [17], in test [8], in [9] and in [10] was inactive. In addition, the call in test [11], in test [12], in test [13] and in test [14] was inactive.
Consider `CC(C)NC(=O)N1CC(=O)N(c2cc(Cl)cc(Cl)c2)C1=O`, for which the molecule was called inactive in test [1], in test [15], in [18], in test [16], in [3] and in test [6]. Also, the outcome in test [7], in test [17], in test [8], in [9], in test [10] and in test [11] was inactive. Moreover, the AC50 in test [2] is 6.97 µM (active); in test [4], 33.2 µM (active); in test [5], 40.6 µM (active).
Consider `COC(=O)c1c(C(F)F)nc(C(F)(F)F)c(C2=NCCS2)c1CC(C)C`, for which the result in test [13] and in [14] was inactive.
Take `CCN(CC)c1nc(C)cc(OP(=S)(OC)OC)n1`: the outcome in test [13] and in [14] was inactive.
`CCNP(=S)(OC)O/C(C)=C/C(=O)OC(C)C` (stereo not drawn): the outcome in test [13] and in test [14] was inactive.
With `CC(C)N1C(=O)N(c2ccccc2)CSC1=NC(C)(C)C`, the AC50 in [13] was 27.8 µM (active); in test [14], 40.8 µM (active).

The record behind these values is PubChem BioAssay (EPA / NIEHS).
